# Results: publication PMC11062922 (Nature Chemical Biology, 2023)
# Read-outs that look alike come from different tables or passages of the source.
# How the values were obtained:
# STK3 = conditions: read-out: apparent Kd, n = 1
# STK4 = conditions: read-out: apparent Kd, n = 1
# [1] = compound concentrations:100 nM and 1000 nM (sheet 'Lestaurtinib' of Supplementary Table 1),run:Lestaurtinib_02367_R1,Plate:MR003
# [2] = compound concentrations:100 nM and 1000 nM (sheet 'Lestaurtinib' of Supplementary Table 1),run:Lestaurtinib_02367_R2,Plate:MR003
# [3] = compound concentrations:100 nM and 1000 nM (sheet 'Lestaurtinib' of Supplementary Table 1),run:Lestaurtinib_02367_R3,Plate:MR003
# [4] = compound concentrations:100 nM and 1000 nM (sheet 'Lestaurtinib' of Supplementary Table 1),run:Lestaurtinib_02381_R1,Plate:MR004
# [5] = compound concentrations:100 nM and 1000 nM (sheet 'Lestaurtinib' of Supplementary Table 1),run:Lestaurtinib_02381_R2,Plate:MR004
# [6] = compound concentrations:100 nM and 1000 nM (sheet 'Lestaurtinib' of Supplementary Table 1),run:Lestaurtinib_02407_R3,Plate:MR005
# [7] = compound concentrations:100 nM and 1000 nM (sheet 'Lestaurtinib' of Supplementary Table 1),run:Lestaurtinib_02422_R1,Plate:MR006
# [8] = compound concentrations:100 nM and 1000 nM (sheet 'Lestaurtinib' of Supplementary Table 1),run:Lestaurtinib_02422_R2,Plate:MR006
# [9] = compound concentrations:100 nM and 1000 nM (sheet 'Lestaurtinib' of Supplementary Table 1),run:Lestaurtinib_02437_R1,Plate:MR007
# [10] = compound concentrations:100 nM and 1000 nM (sheet 'Lestaurtinib' of Supplementary Table 1),run:Lestaurtinib_02437_R2,Plate:MR007
# [11] = compound concentrations:100 nM and 1000 nM (sheet 'Lestaurtinib' of Supplementary Table 1),run:Lestaurtinib_02438_R1,Plate:MR008
# [12] = compound concentrations:100 nM and 1000 nM (sheet 'Lestaurtinib' of Supplementary Table 1),run:Lestaurtinib_02443_R1,Plate:MR009
# [13] = compound concentrations:100 nM and 1000 nM (sheet 'Lestaurtinib' of Supplementary Table 1),run:Lestaurtinib_02473_R2,Plate:MR010
substance,measurement,setting,value
Lestaurtinib,potency estimated from few doses,STK3; [1],39.1 nM
same,potency estimated from few doses,STK3; [2],37.3 nM
same,potency estimated from few doses,STK3; [3],42.9 nM
same,potency estimated from few doses,STK3; [4],32.9 nM
same,potency estimated from few doses,STK3; [5],38.2 nM
same,potency estimated from few doses,"STK3; compound concentrations:100 nM and 1000 nM (sheet 'Lestaurtinib' of Supplementary Table 1),run:Lestaurtinib_02407_R1,Plate:MR005",40 nM
same,potency estimated from few doses,"STK3; compound concentrations:100 nM and 1000 nM (sheet 'Lestaurtinib' of Supplementary Table 1),run:Lestaurtinib_02407_R2,Plate:MR005",29.8 nM
same,potency estimated from few doses,STK3; [6],30.1 nM
same,potency estimated from few doses,STK3; [7],51.1 nM
same,potency estimated from few doses,STK3; [8],62.7 nM
same,potency estimated from few doses,STK3; [9],38.1 nM
same,potency estimated from few doses,STK3; [10],50.7 nM
same,potency estimated from few doses,STK3; [11],29.8 nM
same,potency estimated from few doses,STK3; [12],41.6 nM
same,potency estimated from few doses,"STK3; compound concentrations:100 nM and 1000 nM (sheet 'Lestaurtinib' of Supplementary Table 1),run:Lestaurtinib_02443_R2,Plate:MR009",39.1 nM
same,potency estimated from few doses,"STK3; compound concentrations:100 nM and 1000 nM (sheet 'Lestaurtinib' of Supplementary Table 1),run:Lestaurtinib_02473_R1,Plate:MR010",47.3 nM
same,potency estimated from few doses,STK3; [13],42.2 nM
same,potency estimated from few doses,"STK3; compound concentrations:100 nM and 1000 nM (sheet 'Lestaurtinib' of Supplementary Table 1),run:Lestaurtinib_02482_R1,Plate:MR011",27.1 nM
same,potency estimated from few doses,"STK3; compound concentrations:100 nM and 1000 nM (sheet 'Lestaurtinib' of Supplementary Table 1),run:Lestaurtinib_02482_R2,Plate:MR011",44.7 nM
same,potency estimated from few doses,"STK3; compound concentrations:100 nM and 1000 nM (sheet 'Lestaurtinib' of Supplementary Table 1),run:Lestaurtinib_02482_R3,Plate:MR011",40.8 nM
same,potency estimated from few doses,"STK3; compound concentrations:100 nM and 1000 nM (sheet 'Lestaurtinib' of Supplementary Table 1),run:Lestaurtinib_02487_R1,Plate:MR012",28.6 nM
same,potency estimated from few doses,"STK3; compound concentrations:100 nM and 1000 nM (sheet 'Lestaurtinib' of Supplementary Table 1),run:Lestaurtinib_02487_R3,Plate:MR012",38.9 nM
same,potency estimated from few doses,"STK3; compound concentrations:100 nM and 1000 nM (sheet 'Lestaurtinib' of Supplementary Table 1),run:Lestaurtinib_02496_R1,Plate:MR013",45 nM
same,potency estimated from few doses,"STK3; compound concentrations:100 nM and 1000 nM (sheet 'Lestaurtinib' of Supplementary Table 1),run:Lestaurtinib_02496_R3,Plate:MR013",48.7 nM
same,potency estimated from few doses,"STK3; compound concentrations:100 nM and 1000 nM (sheet 'Lestaurtinib' of Supplementary Table 1),run:Lestaurtinib_02566_R2,Plate:MR014",41 nM
same,potency estimated from few doses,"STK3; compound concentrations:100 nM and 1000 nM (sheet 'Lestaurtinib' of Supplementary Table 1),run:Lestaurtinib_02566_R3,Plate:MR014",24.5 nM
same,potency estimated from few doses,"STK3; compound concentrations:100 nM and 1000 nM (sheet 'Lestaurtinib' of Supplementary Table 1),run:Lestaurtinib_02572_R2,Plate:MR015",50.4 nM
same,potency estimated from few doses,"STK3; compound concentrations:100 nM and 1000 nM (sheet 'Lestaurtinib' of Supplementary Table 1),run:Lestaurtinib_02572_R3,Plate:MR015",58.4 nM
same,potency estimated from few doses,"STK3; compound concentrations:100 nM and 1000 nM (sheet 'Lestaurtinib' of Supplementary Table 1),run:Lestaurtinib_02577_R1,Plate:MR016",36 nM
same,potency estimated from few doses,"STK3; compound concentrations:100 nM and 1000 nM (sheet 'Lestaurtinib' of Supplementary Table 1),run:Lestaurtinib_02577_R2,Plate:MR016",45 nM
same,potency estimated from few doses,"STK3; compound concentrations:100 nM and 1000 nM (sheet 'Lestaurtinib' of Supplementary Table 1),run:Lestaurtinib_02584_R1,Plate:MR017",38.6 nM
same,potency estimated from few doses,"STK3; compound concentrations:100 nM and 1000 nM (sheet 'Lestaurtinib' of Supplementary Table 1),run:Lestaurtinib_02584_R3,Plate:MR017",47.5 nM
same,potency estimated from few doses,"STK3; compound concentrations:100 nM and 1000 nM (sheet 'Lestaurtinib' of Supplementary Table 1),run:Lestaurtinib_02601_R1,Plate:MR018",59.1 nM
same,potency estimated from few doses,"STK3; compound concentrations:100 nM and 1000 nM (sheet 'Lestaurtinib' of Supplementary Table 1),run:Lestaurtinib_02601_R2,Plate:MR018",39.6 nM
same,potency estimated from few doses,"STK3; compound concentrations:100 nM and 1000 nM (sheet 'Lestaurtinib' of Supplementary Table 1),run:Lestaurtinib_02606_R2,Plate:MR019",46.2 nM
same,potency estimated from few doses,"STK3; compound concentrations:100 nM and 1000 nM (sheet 'Lestaurtinib' of Supplementary Table 1),run:Lestaurtinib_02606_R3,Plate:MR019",47.4 nM
same,potency estimated from few doses,"STK3; compound concentrations:100 nM and 1000 nM (sheet 'Lestaurtinib' of Supplementary Table 1),run:Lestaurtinib_02624_R1,Plate:MR020",53.2 nM
same,potency estimated from few doses,"STK3; compound concentrations:100 nM and 1000 nM (sheet 'Lestaurtinib' of Supplementary Table 1),run:Lestaurtinib_02624_R2,Plate:MR020",42.5 nM
same,potency estimated from few doses,"STK3; compound concentrations:100 nM and 1000 nM (sheet 'Lestaurtinib' of Supplementary Table 1),run:Lestaurtinib_02624_R3,Plate:MR020",40.4 nM
same,potency estimated from few doses,"STK3; compound concentrations:100 nM and 1000 nM (sheet 'Lestaurtinib' of Supplementary Table 1),run:Lestaurtinib_02724_R1,Plate:MR021",44.8 nM
same,potency estimated from few doses,"STK3; compound concentrations:100 nM and 1000 nM (sheet 'Lestaurtinib' of Supplementary Table 1),run:Lestaurtinib_02724_R2,Plate:MR021",42.8 nM
same,potency estimated from few doses,"STK3; compound concentrations:100 nM and 1000 nM (sheet 'Lestaurtinib' of Supplementary Table 1),run:Lestaurtinib_02724_R3,Plate:MR021",38.4 nM
same,potency estimated from few doses,"STK3; compound concentrations:100 nM and 1000 nM (sheet 'Lestaurtinib' of Supplementary Table 1),run:Lestaurtinib_02748_R1,Plate:MR024",35.8 nM
same,potency estimated from few doses,"STK3; compound concentrations:100 nM and 1000 nM (sheet 'Lestaurtinib' of Supplementary Table 1),run:Lestaurtinib_02748_R3,Plate:MR024",40.1 nM
same,potency estimated from few doses,"STK3; compound concentrations:100 nM and 1000 nM (sheet 'Lestaurtinib' of Supplementary Table 1),run:Lestaurtinib_02765_R1,Plate:MR026",38.6 nM
same,potency estimated from few doses,"STK3; compound concentrations:100 nM and 1000 nM (sheet 'Lestaurtinib' of Supplementary Table 1),run:Lestaurtinib_02765_R2,Plate:MR026",37.7 nM
same,potency estimated from few doses,"STK3; compound concentrations:100 nM and 1000 nM (sheet 'Lestaurtinib' of Supplementary Table 1),run:Lestaurtinib_02766_R3,Plate:MR027",42.9 nM
same,potency estimated from few doses,"STK3; compound concentrations:100 nM and 1000 nM (sheet 'Lestaurtinib' of Supplementary Table 1),run:Lestaurtinib_02768_R1,Plate:MR028",31.9 nM
same,potency estimated from few doses,"STK3; compound concentrations:100 nM and 1000 nM (sheet 'Lestaurtinib' of Supplementary Table 1),run:Lestaurtinib_02768_R3,Plate:MR028",40.1 nM
same,potency estimated from few doses,"STK3; compound concentrations:100 nM and 1000 nM (sheet 'Lestaurtinib' of Supplementary Table 1),run:Lestaurtinib_02795_R1,Plate:MR022",43.4 nM
same,potency estimated from few doses,"STK3; compound concentrations:100 nM and 1000 nM (sheet 'Lestaurtinib' of Supplementary Table 1),run:Lestaurtinib_02795_R2,Plate:MR022",27.8 nM
same,potency estimated from few doses,"STK3; compound concentrations:100 nM and 1000 nM (sheet 'Lestaurtinib' of Supplementary Table 1),run:Lestaurtinib_02795_R3,Plate:MR022",141 nM
same,potency estimated from few doses,"STK3; compound concentrations:100 nM and 1000 nM (sheet 'Lestaurtinib' of Supplementary Table 1),run:Lestaurtinib_02802_R1,Plate:MR029",22.4 nM
same,potency estimated from few doses,"STK3; compound concentrations:100 nM and 1000 nM (sheet 'Lestaurtinib' of Supplementary Table 1),run:Lestaurtinib_02802_R3,Plate:MR029",47.8 nM
same,potency estimated from few doses,"STK3; compound concentrations:100 nM and 1000 nM (sheet 'Lestaurtinib' of Supplementary Table 1),run:Lestaurtinib_02896_R1,Plate:MR030",38.8 nM
same,potency estimated from few doses,"STK3; compound concentrations:100 nM and 1000 nM (sheet 'Lestaurtinib' of Supplementary Table 1),run:Lestaurtinib_02896_R2,Plate:MR030",37.2 nM
same,potency estimated from few doses,"STK3; compound concentrations:100 nM and 1000 nM (sheet 'Lestaurtinib' of Supplementary Table 1),run:Lestaurtinib_02896_R3,Plate:MR030",37.9 nM
same,potency estimated from few doses,"STK3; compound concentrations:100 nM and 1000 nM (sheet 'Lestaurtinib' of Supplementary Table 1),run:Lestaurtinib_03172_R1,Plate:MR031",35 nM
same,potency estimated from few doses,"STK3; compound concentrations:100 nM and 1000 nM (sheet 'Lestaurtinib' of Supplementary Table 1),run:Lestaurtinib_03172_R3,Plate:MR031",39.7 nM
same,potency estimated from few doses,"STK3; compound concentrations:100 nM and 1000 nM (sheet 'Lestaurtinib' of Supplementary Table 1),run:Lestaurtinib_03252_R2,Plate:MR032",48.1 nM
same,potency estimated from few doses,"STK3; compound concentrations:100 nM and 1000 nM (sheet 'Lestaurtinib' of Supplementary Table 1),run:Lestaurtinib_03260_R3,Plate:MR033",36.6 nM
same,potency estimated from few doses,"STK4; compound concentrations:100 nM and 1000 nM (sheet 'Lestaurtinib' of Supplementary Table 1),run:Lestaurtinib_02339_R1,Plate:MR001",42 nM
same,potency estimated from few doses,"STK4; compound concentrations:100 nM and 1000 nM (sheet 'Lestaurtinib' of Supplementary Table 1),run:Lestaurtinib_02339_R2,Plate:MR001",40.1 nM
same,potency estimated from few doses,"STK4; compound concentrations:100 nM and 1000 nM (sheet 'Lestaurtinib' of Supplementary Table 1),run:Lestaurtinib_02339_R3,Plate:MR001",27.7 nM
same,potency estimated from few doses,"STK4; compound concentrations:100 nM and 1000 nM (sheet 'Lestaurtinib' of Supplementary Table 1),run:Lestaurtinib_02364_R1,Plate:MR002",35.9 nM
same,potency estimated from few doses,"STK4; compound concentrations:100 nM and 1000 nM (sheet 'Lestaurtinib' of Supplementary Table 1),run:Lestaurtinib_02364_R2,Plate:MR002",43 nM
same,potency estimated from few doses,"STK4; compound concentrations:100 nM and 1000 nM (sheet 'Lestaurtinib' of Supplementary Table 1),run:Lestaurtinib_02364_R3,Plate:MR002",43.2 nM
same,potency estimated from few doses,STK4; [1],35.7 nM
same,potency estimated from few doses,STK4; [2],35 nM
same,potency estimated from few doses,STK4; [3],39.1 nM
same,potency estimated from few doses,STK4; [4],35.8 nM
same,potency estimated from few doses,STK4; [5],36.2 nM
same,potency estimated from few doses,STK4; [6],33 nM
same,potency estimated from few doses,STK4; [7],44.8 nM
same,potency estimated from few doses,STK4; [8],50.1 nM
same,potency estimated from few doses,"STK4; compound concentrations:100 nM and 1000 nM (sheet 'Lestaurtinib' of Supplementary Table 1),run:Lestaurtinib_02422_R3,Plate:MR006",45.3 nM
same,potency estimated from few doses,STK4; [9],42 nM
same,potency estimated from few doses,STK4; [10],41.6 nM
same,potency estimated from few doses,"STK4; compound concentrations:100 nM and 1000 nM (sheet 'Lestaurtinib' of Supplementary Table 1),run:Lestaurtinib_02437_R3,Plate:MR007",4.01 nM
same,potency estimated from few doses,STK4; [11],36.6 nM
same,potency estimated from few doses,"STK4; compound concentrations:100 nM and 1000 nM (sheet 'Lestaurtinib' of Supplementary Table 1),run:Lestaurtinib_02438_R3,Plate:MR008",38.2 nM
same,potency estimated from few doses,STK4; [12],38.6 nM
same,potency estimated from few doses,"STK4; compound concentrations:100 nM and 1000 nM (sheet 'Lestaurtinib' of Supplementary Table 1),run:Lestaurtinib_02443_R3,Plate:MR009",36.6 nM
same,potency estimated from few doses,STK4; [13],44.6 nM
same,potency estimated from few doses,"STK4; compound concentrations:100 nM and 1000 nM (sheet 'Lestaurtinib' of Supplementary Table 1),run:Lestaurtinib_02473_R3,Plate:MR010",37.7 nM
